Shown are actives, neighbours in structure and some others; about 2.4% of the full set was active somewhere.
STAT1 blocker: inhibitors of IFN-gamma induced STAT1 signaling | NIH 3T3 STAT1-luciferase reporter, luminescence | inhibition, % at 5.5 µM | 0.35% of 200,000 active | AID 920;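 active = inhibition above a set limit, the mean inhibition across all tested compounds plus 3 SD, cut at about 34% in these data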
C8 TRAIL sens: sensitizes caspase-8 expressing cells to TRAIL; NB7+C8 cells + TRAIL, ATPlite viability luminescence; inhibition (viability loss, TRAIL sensitization), % at 10 µM; 1% of 360,000 active; AID 624354;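 active = compounds causing at least 50% loss of cell viability in the single-dose screen, relative to plate controls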
STAT3 blocker: STAT3 signaling inhibition; U3A cells, IL-6 STAT3-luciferase reporter, luminescence; host cell line lacks STAT1; inhibition, % at 5.5 µM; 0.89% of 190,000 active; AID 862;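 active = inhibition above the mean inhibition across all screened compounds plus 3 SD, cut at about 44% in these data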
PPC-1+TRAIL kill: compounds killing PPC-1 cancer cells with TRAIL present (potentiator screen, no TRAIL-free arm); cell killing (% activity), % at 4 µM or 5 µM; 0.41% of 220,000 active; PPC-1 cells + TRAIL, ATPLite viability luminescence;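 active = cell killing above 50% in the first pass at 4 µM, then a duplicate retest at 5 µM averaging 50% or more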
HSF1 inhib: HSF1 inhibition | NIH3T3-HGL HSE-luciferase, MG132-induced, luminescence 8 h; active compounds read low | activity change, negative = inhibition, % at 7.5 µM (by protocol) | 0.77% of 300,000 active | AID 2098;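 active = more than half of replicate wells show activity change below -50%, luminescence cut by over half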;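 note: luciferase reports HSF-1 transcriptional activity via heat shock element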
HSP90 refold inh: HSP90 refolding inhibition in rabbit reticulocyte lysate; 0.91% of 290,000 active; inhibition, % at 5.6 µM; luciferase refolding luminescence, 3 h; AID 1789;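 active = inhibition above the screen-wide mean plus 3 SD, computed separately per campaign, cut at about 16% in these data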;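 note: inhibitors lower the luminescence because luciferase stays unfolded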
A number is an active result; i = inactive; nt = not tested or not shown.

SMILES	STAT1 blocker	C8 TRAIL sens	STAT3 blocker	PPC-1+TRAIL kill	HSF1 inhib	HSP90 refold inh
Cc1cc(C(=O)OCC(=O)NCc2ccco2)c(C)o1	i	i	i	i	nt	i
COC(=O)[C@]12CCCCC=C1N(Cc1ccc3c(c1)OCO3)C(=O)[C@H](CC(=O)N1CCN(C(=O)c3ccco3)CC1)C2	nt	i	nt	nt	nt	nt
COc1ccccc1CNC(=O)C(C)NS(=O)(=O)c1ccc(Br)cc1 (centres undefined)	i	i	i	i	-73	i
COc1ccc(-c2cn3cc(C)ccc3n2)cc1Br	i	75	i	87	i	i
CCOC(=O)C1CCN(C(=O)COc2cc(C)c(Br)cc2C)CC1	i	i	i	i	-62.7	i
CCOc1cc(NC(=O)CCl)c(OCC)cc1NC(=O)CCl	nt	91	nt	i	i	i
Nc1c(N(CCC2=CCCCC2)C(=O)Cc2ccc(F)cc2)c(=O)[nH]c(=O)n1Cc1ccccc1	nt	i	nt	nt	i	nt
CCC(=O)NC(c1ccco1)c1cc(Cl)c2cccnc2c1O (centres undefined)	i	i	i	nt	-72.4	i
CC(C)C[C@H]1CNC(=S)N1CC1CCN(CCCCc2ccccc2)CC1	nt	i	nt	nt	nt	nt
CCCNC(=O)COc1ccc2c(=O)c(Oc3ccccc3F)coc2c1	i	i	i	i	-70	i
CCN(CC)C(=O)C1=C(C)N(Cc2ccc(F)cc2)C(=O)C(CC(=O)NC(c2ccccc2)c2ccccc2)C1 (centres undefined)	nt	i	nt	nt	nt	nt
CC(=O)c1ccc(NC(=O)c2noc3c2CCC3)cc1	53	i	66	i	nt	21
COc1ccccc1-c1nc(-c2ccc(Br)cc2)no1	i	i	i	i	i	i
CCN1CCN(Cc2ccc(NC(=O)c3cc(NC(=O)c4cc(-c5ccc(OC)cc5)n[nH]4)cc(OC)c3)cc2C(F)(F)F)CC1	nt	87.6	nt	i	i	nt
CN1CCN(C2=C(NS(=O)(=O)c3ccccc3)C(=O)c3ccccc3C2=O)CC1	nt	51	nt	nt	i	i
Cc1ccccc1NC1=CC(=O)CC(C)(C)C1	i	i	i	i	i	i
CC(C)CN1CCN(Cc2ccc(Oc3ncccn3)cc2)CC1CCO (centres undefined)	nt	i	nt	i	i	16
CCCC(=O)N(Cc1cc(=O)[nH]c2ccccc12)c1ccc(OC)cc1	nt	i	nt	nt	i	i
Cc1ccc(S(=O)(=O)N(C)CC(=O)N(C)CCOc2ccccc2)cc1	nt	i	nt	nt	nt	nt
c1ccc(-c2nnc3sc(CN4CCC5(CC4)OCCO5)cn23)cc1	i	65	i	i	i	i
COc1ccc(-n2c(C)cc(-c3cn4cccc(C)c4n3)c2C)cc1	i	i	i	i	i	i
CN1C(=O)CON=C1c1cccc2ccccc12	nt	i	nt	nt	nt	nt
C/C(=N\Nc1ncc(Cl)cc1Cl)c1ccccn1	69	89	94	i	i	i
O=C(OCn1nnc2ccccc2c1=O)c1ccc(F)c(S(=O)(=O)N2CCOCC2)c1	nt	i	nt	nt	nt	nt
CC(=O)c1ccccc1NC(=O)COC(=O)c1cc[n+]([O-])cc1	nt	i	nt	nt	nt	nt
SMILES	STAT1 blocker	C8 TRAIL sens	STAT3 blocker	PPC-1+TRAIL kill	HSF1 inhib	HSP90 refold inh
CCOc1ccc2nc(S(=O)(=O)NC(=O)C3(C)CCN3C(=O)CCc3cccs3)sc2c1 (centres undefined)	nt	i	nt	nt	nt	nt
Cc1cc(C)cc(N(CC(=O)Nc2ccc(-c3nc4ccc(C)cc4s3)cc2)S(C)(=O)=O)c1	i	i	i	i	i	i
O=C1C=C(N2CCOCC2)c2ccccc2C1=O	nt	93	nt	nt	i	i
O=C(NCc1ccccc1)c1cc(C2COCCN2C(=O)c2ccc3c(c2)CCO3)on1 (centres undefined)	nt	i	nt	nt	nt	nt
Cn1cc(CCNC(=O)CC2C(=O)NCCN2Cc2cccc(Oc3ccccc3)c2)cn1 (centres undefined)	i	i	i	i	-69	i
COc1ccc(C(=O)/C=C2/C(=O)Nc3ccccc32)cc1	nt	i	nt	nt	i	i
O=C(CN1CCN(Cc2ccccc2Cl)CC1)N/N=C/C=C/c1ccco1	nt	i	nt	i	i	i
Cc1coc(NC(=O)CSc2nc(-c3ccc(Cl)cc3)cc(C(F)(F)F)c2C#N)n1	i	i	i	i	-69	i
O=C(N/N=C/c1cccs1)c1ccc2c(c1)OCO2	i	76.3	i	58.6	i	i
COc1cc(NC(=O)c2cc3cccc(OC)c3o2)cc(C(=O)Nc2cccc(C(F)(F)F)c2)c1	nt	51.2	nt	i	-67.4	nt
CCOC(=O)C1=C(CSc2nc(-c3ccncc3)ccc2C#N)OC(N)=C(C#N)C1c1cccnc1 (centres undefined)	i	i	i	i	i	i
O=C(COc1ccc(S(=O)(=O)N2CCCCC2)cc1Cl)N1CCOCC1	nt	i	nt	nt	i	i
O=C(Nc1ccccc1C(=O)N1CCOCC1)c1ccncc1	i	i	i	i	i	i
Cc1nc2ccc(S(=O)(=O)CCC(=O)NCc3ccc(Cl)cc3)cc2s1	nt	i	nt	nt	nt	nt
COc1ccc(OC)c(/C=C/C(=O)c2ccc3c(c2)OCCO3)c1	nt	65.3	nt	nt	i	i
CCOC(=O)N1CCN(S(=O)(=O)N2CCCC(C(=O)NCc3ccccc3Cl)C2)CC1 (centres undefined)	nt	i	nt	nt	-53.5	i
CC(C)[C@@H]1Cc2[nH]c(=S)[nH]c(=O)c2[C@H](CCc2ccccc2)O1	nt	i	nt	nt	nt	nt
CC(=O)Nc1cccc(NC(=O)CSc2nnc(Cc3cccn3C)n2-c2ccc(F)cc2)c1	i	i	i	i	-65	i
CCCCCCn1c(=O)[nH]c2c(c1=O)CCC2	nt	i	nt	i	i	i
Cc1ccccc1-n1nc2c(c1NC(=O)c1cccs1)CS(=O)(=O)C2	nt	i	nt	nt	i	i
COc1ccc(CN2CCC(C(=O)Nc3ccc(Oc4cccnc4)cc3)CC2)c(C)c1C	nt	i	nt	nt	-83	i
C=C1CC(COc2cc(=O)oc3ccccc23)(c2ccccc2)OC1=O (centres undefined)	nt	93.3	nt	nt	nt	nt
Cc1cc(C(=O)Nc2sc3c(c2C#N)CCC(C)C3)no1 (centres undefined)	i	55	i	i	i	i
CCOc1ccc(NCc2cccn2-c2nnc(N3CCC(C(=O)NCCCN4CCCCC4)CC3)s2)cc1	nt	i	nt	nt	-57	i
CC(C)(C)OC(=O)[C@H](Cc1ccccc1)NC(=O)c1[nH]cnc1C(=O)Nc1ccccc1F	nt	62.0	nt	nt	nt	nt
Oc1c(CN2CCOCC2)cc(COCc2ccccc2)c2cccnc12	i	53	i	55	-78	i
COc1cc2sc3ccc(-c4ccc(N(C)C)nc4)cc3c(=O)c2cc1OC	nt	nt	nt	nt	i	nt
O=C(Nc1ccc2ccccc2c1)c1cnccn1	i	i	i	i	i	i
CCOC1=C2CN(S(=O)(=O)c3ccc(C)cc3)[C@H](c3ccccc3)C[C@@H]2N(S(=O)(=O)c2ccccc2C)[C@H](c2ccccc2)C1	nt	i	nt	nt	nt	nt
C=CCNC(=S)Nc1sc2c(c1C#N)CCCC2	i	i	i	i	-54.5	i
